From PubChem
Menin-MLL FL inh: inhibitors of human menin-MLL interaction, wild-type MLL peptide | Fluorescence polarization, fluorescein-MLL peptide displacement from menin | FP activity change, % at 61.4 µM | 290,000 tested, under 10 active; active = well fitted curve in the direction sought with a large enough effect in the polarisation, not every such curve was filed as active; inconclusive = small, poorly fitted or top-dose-only effect, or effect the other way, or a change in a side signal; inactive = no such curve, though single readings can be large or run the other way; the % refers to the polarisation
ERG-DNA inh: blocks human ERG Ets domain binding to DNA; AID 624246; Potency, µM (top dose mostly 76.9 µM), hits mostly inhibitors; fluorescence polarization, His-ERG Ets domain / labelled DNA; P11308; 0.028% of 370,000 active; active = well fitted inhibition curve with a large enough effect in the polarisation, with a control signal flat; inconclusive = small, poorly fitted or top-dose-only effect, or effect the other way, or a change in a side signal; inactive = no such curve, though single readings can be large or run the other way; the % refers to the polarisation;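 note: polarization taken with two DNA probes labelled with fluorescein and Texas red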
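His-tagged ERG Ets domain (1 uM in the protein solution; 300mM KCl, 50mM Tris-HCl, 1mM EDTA, 1mM DTT, pH 7.5) received compound, then a probe mix of 5 nM fluorescein-DNA and 100nM Texas-615-DNA. Fluorescence polarization was read for both dyes.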
MmCpn inh: inhibitors of Methanococcus maripaludis chaperonin TRiC (MmCpn); purified Mm-Cpn ATPase, ADP Transcreener TR-FRET; Potency, µM (series often up to 76.9 µM), usual class: inhibitors; 0.031% of 330,000 active; AID 504842; active = well fitted inhibition curve with a large enough effect; inconclusive = small, poorly fitted or top-dose-only effect; note: nearly all actives have a fitted effect of over 80% in size
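Measured: ADP formation by purified Mm-CPN. Conditions: 25 nM protein, 10 uM ATP, Tris pH 7.4 with Mg2+, K+ and DTT, 37°C for 30 min. Detection: Transcreener HTRF after 30 min at room temperature.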
Menin-MLL TR inh: displaces Texas Red mutant MLL peptide from human menin; Menin + Texas Red MLL mutant peptide, fluorescence polarization; Potency, µM (doses to about 61.6 µM), most hits filed as inhibitors; 0.23% of 270,000 active; AID 1768; active = well fitted inhibition curve with a large enough effect in the polarisation, with a control signal flat, not every such curve was filed as active; inconclusive = small, poorly fitted or top-dose-only effect, or effect the other way, or a change in a side signal; inactive = no such curve, though single readings can be large or run the other way; the % refers to the polarisation
Target sequence (O00255 whole entry, looked up): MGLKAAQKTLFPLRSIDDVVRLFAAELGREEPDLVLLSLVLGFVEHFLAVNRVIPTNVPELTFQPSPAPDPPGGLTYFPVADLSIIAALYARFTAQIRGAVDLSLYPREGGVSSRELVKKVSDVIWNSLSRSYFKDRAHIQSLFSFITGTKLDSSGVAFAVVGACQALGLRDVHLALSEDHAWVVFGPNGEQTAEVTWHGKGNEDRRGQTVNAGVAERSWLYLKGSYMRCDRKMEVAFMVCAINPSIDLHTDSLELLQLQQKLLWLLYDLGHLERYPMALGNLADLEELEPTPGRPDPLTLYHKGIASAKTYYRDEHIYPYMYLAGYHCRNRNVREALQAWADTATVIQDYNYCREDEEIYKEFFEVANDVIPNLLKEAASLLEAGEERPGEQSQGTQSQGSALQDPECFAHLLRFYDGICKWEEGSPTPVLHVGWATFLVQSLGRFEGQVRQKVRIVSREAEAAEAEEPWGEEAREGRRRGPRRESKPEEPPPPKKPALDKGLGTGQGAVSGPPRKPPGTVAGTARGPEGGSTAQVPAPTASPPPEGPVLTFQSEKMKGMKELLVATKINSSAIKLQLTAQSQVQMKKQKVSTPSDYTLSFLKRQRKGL
CXXC DNA block: inhibitors of human MLL CXXC domain-DNA interaction. Q03164. MLL-CXXC / FITC-HOXA9 DNA fluorescence polarization. Potency, µM (highest dose often 115 µM), hits mostly inhibitors. 0.037% of 290,000 active; active = well fitted inhibition curve with a large enough effect in the polarisation, with a control signal flat, not every such curve was filed as active; inconclusive = small, poorly fitted or top-dose-only effect, or effect the other way, or a change in a side signal; inactive = no such curve, though single readings can be large or run the other way; the % refers to the polarisation
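Fluorescence polarization: 7 uM MLL-CXXC (stock) preincubated 5 min with compounds, then 50 nM fluorescein-HOX-A9 DNA (stock) added; 30 min ambient. Buffer 50 mM Tris-HCl pH 7.5, 50 mM NaCl, 1 mM DTT, 0.05% BSA.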
Numbers stand for hits; 0 = inactive; ? = inconclusive; - = no result given. Shown is part of a subset that was picked to be rich in hits.

SMILES	Menin-MLL FL inh	ERG-DNA inh	MmCpn inh	Menin-MLL TR inh	CXXC DNA block
CC[C@H](C)[C@H](NC(=O)[C@H](CO)NC(=O)[C@H](CC(C)C)NC(=O)[C@H](CO)NC(=O)[C@@H]1CCCN1C(=O)[C@H](CC(N)=O)NC(=O)[C@@H](N)CC(=O)O)C(=O)N[C@@H](CC(=O)O)C(=O)N[C@@H](CC(C)C)C(=O)N[C@H](C(=O)N[C@@H](Cc1ccccc1)C(=O)N[C@@H](Cc1cnc[nH]1)C(=O)N[C@@H](CC(C)C)C(=O)N[C@@H](CC(C)C)C(=O)N[C@@H](CCCNC(=N)N)C(=O)N[C@H](C(=O)N[C@@H](CC(C)C)C(=O)N[C@@H](CC(C)C)C(=O)N[C@@H](CCC(=O)O)C(=O)N[C@@H](CC(C)C)C(=O)N[C@@H](C)C(=O)N[C@@H](CCCNC(=N)N)C(=O)N[C@H](C(=O)N[C@@H](CCC(N)=O)C(=O)N[C@@H](CO)C(=O)N[C@@H](CCC(N)=O)C(=O)N[C@@H](CCCNC(=N)N)C(=O)N[C@@H](CCC(=O)O)C(=O)N[C@@H](CCCNC(=N)N)C(=O)N[C@@H](C)C(=O)N[C@@H](CCC(=O)O)C(=O)N[C@@H](CCC(N)=O)C(=O)N[C@@H](CC(N)=O)C(=O)N[C@@H](CCCNC(=N)N)C(=O)N[C@H](C(=O)N[C@H](C(=O)N[C@@H](Cc1ccccc1)C(=O)N[C@@H](CC(=O)O)C(=O)N[C@@H](CO)C(=O)N[C@H](C(N)=O)C(C)C)[C@@H](C)CC)[C@@H](C)CC)[C@@H](C)O)[C@@H](C)O)[C@@H](C)O	0	-	-	0	-
O=C(Nc1nc(-c2ccc(S(=O)(=O)N3CCCCCC3)cc2)cs1)c1cccs1	0	0	?	22µM	0
CC(C)c1onc(-c2c(Cl)cccc2Cl)c1COc1ccc(/C=C/c2cccc(C(=O)O)c2)c(Cl)c1	0	-	-	?	-
COc1cccc(NC(=S)NCc2ccc3c(c2)cc(C)n3C)c1	0	?	?	0	0
Cc1cc(C)c(S(=O)(=O)NCCn2c(C)cc3ccccc32)c(C)c1	0	?	35µM	?	0
C(=C\c1ccccn1)/c1ccccn1	0	0	0	13µM	0
C#CCOCCOCCOCCNc1nc(N2CCN(C(=O)CCCCCCCCCCNC(=O)[C@H]([C@@H](C)CC)n3cc(CCCCCN)nn3)CC2)nc(N2CCN(C(=O)CCCCCCCCCCNC(=O)[C@H](CCCCN)n3cc(CCCC(=O)O)nn3)CC2)n1	-	0	0	-	-
Cc1cccc(Nc2nnc(SCC(=O)c3ccc(Br)s3)s2)c1C	0	0	40µM	?	0
COc1cccc(-c2nnc3n2N=C(c2c(OC)cccc2OC)CS3)c1OC	0	-	-	0	-
Cc1ccc(S(=O)(=O)NCCn2c(C)cc3ccccc32)cc1	0	-	?	28µM	0
Cc1cc2cc(CNS(=O)(=O)c3ccc4ccccc4c3)ccc2n1C	0	?	?	?	0
Cc1nn(C)c(C)c1N1C(=O)c2cccc3c(N)ccc(c23)C1=O	?	35µM	0	0	?
CCOC(=O)C(CS)NCCN[C@@H](CS)C(=O)OCC (stereo partly drawn)	0	-	-	0	0
COc1ccc(-c2csc(NC(=O)c3ccc(S(=O)(=O)N4CCc5ccccc5C4)cc3)n2)c(OC)c1	0	0	50µM	?	0
COc1ccccc1-c1sc2cc3c(cc2c1C#Cc1ccccn1)OCO3	-	0	32µM	-	-
CCOc1cc(N2CCOCC2)c(OCC)cc1NC(C)C(=O)N1CCN(CC)CC1 (stereo not drawn)	0	0	0	32µM	0
O=C1CCCC/C1=C\Nc1ccc(O)cc1	0	0	0	32µM	0
COc1ccc(NC(=O)/C=C/C(=O)O)cc1Cl	0	-	6.3µM	0	0
COc1ccc(NC(=O)CCCC(=O)O)cc1Cl	0	0	0	0	0
OC[C@H]1NC[C@@H](O)[C@@H](O)[C@@H]1O	0	-	-	0	-
CC[C@H](C)[C@H](N)C(=O)N[C@@H](CCCNC(=N)N)C(=O)N[C@@H](CCC(N)=O)C(=O)NCC(=O)N1CCC[C@H]1C(=O)N[C@@H](CCCCN)C(=O)N[C@@H](CCC(=O)O)C(=O)N1CCC[C@H]1C(=O)N[C@@H](Cc1ccccc1)C(=O)N[C@@H](CCCNC(=N)N)C(=O)N[C@@H](CC(=O)O)C(=O)N[C@@H](Cc1ccc(O)cc1)C(=O)N[C@H](C(=O)N[C@@H](CC(=O)O)C(=O)N[C@@H](CCCNC(=N)N)C(=O)N[C@@H](Cc1ccccc1)C(=O)N[C@@H](Cc1ccc(O)cc1)C(=O)N[C@@H](CCCCN)C(=O)N[C@H](C(=O)N[C@@H](CC(C)C)C(=O)O)[C@@H](C)O)C(C)C	0	-	-	0	-
N=C1SCC(=O)N1/N=C/c1ccccc1	0	28µM	0	0	0
N#Cc1c(N)nc2c3c(sc(=N)c2c1N)NC(=O)CC3c1c(F)cccc1Cl (stereo not drawn)	0	0	0	?	0
O=C(c1ccc(Cl)c(Cl)c1)c1cnc(Nc2ccccc2)s1	0	0	0	22µM	0
CCOC(=O)C1=C(C)N=c2s/c(=C\c3ccc(OCC(=O)O)cc3)c(=O)n2C1c1ccccc1 (stereo not drawn)	0	0	0	?	0
